Hit rate of the full screen: of about 2,100 compounds, about 940 (45%) were called active. Not shown: some 48% with an inconclusive outcome. The call rests on the fitted dose curve; in most records, active means well fitted inhibition curve with a large enough effect; inconclusive means small, poorly fitted or top-dose-only effect; inactive means no such curve, though single readings can be large or run the other way. The set was probably picked from earlier hits. The list shows a part of the results.
Assay: Confirmatory qHTS for Inhibitors of ATXN expression; further: nearly all actives have a fitted effect of over 65% in size;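 on activity change, negative = inhibition: 0% = DMSO vehicle wells and -100% = medium-only wells without cells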
Conditions: ATXN2-luciferase reporter cells, luminescence, 24 h; series mostly up to 11.5 µM; activity change, negative = inhibition: at the top concentration
Outline: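 A titration, incubated 24 h with reporter cells expressing ATXN2-luciferase. Luminescence (SteadyGlo) gives ATXN2 expression, multiplexed GF-AFC fluorescence gives viability; normalised to DMSO and medium-only wells.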
Potency means the concentration at half of the fitted maximal effect.

| Structure (SMILES) | Potency | activity change, negative = inhibition |
| --- | --- | --- |
| Cc1cccc(OCCCC(=O)Nc2nccs2)c1 | 3.16 µM (active) | – |
| Cn1c2c(c(=O)[nH]c1=O)C(c1cccc(O)c1)C1=C(N2)c2ccccc2C1=O (stereo not given) | 3.98 µM (active) | – |
| COc1ccc(C(=O)NNC(=S)NC(=O)c2ccccc2)cc1 | 14.1 µM (active) | – |
| CCC(=O)NC(c1ccc(C)cc1)c1cc([N+](=O)[O-])c2cccnc2c1O (stereo not given) | 6.31 µM (active) | – |
| CCn1c2ccccc2c2cc(/C=N/NC(=O)c3ccccc3)ccc21 | 3.16 µM (active) | – |
| Cn1c(=O)c2cc(NC(=O)Nc3cccnc3)ccc2n1Cc1ccc(Cl)cc1 | – | -17.8% [at 57.5 µM] (inactive) |
| CCn1c2ccccc2c2cc(/C=N/n3cnnc3)ccc21 | 1.58 µM (active) | – |
| Cc1nc(-c2ccc(C(F)(F)F)cc2)sc1C(=O)NN | 14.1 µM (active) | – |
| COc1ccccc1N1CCN(c2ccnc3cc(Cl)ccc23)CC1 | 12.6 µM (active) | – |
| O=C(N/N=C/c1cc(Br)cc([N+](=O)[O-])c1O)c1ccc(NC(=O)c2ccc(F)cc2)cc1 | 3.16 µM (active) | – |
| CN(C)CCNC(=O)c1cccc2[nH]c(-c3ccncc3)nc12 | 2.82 µM (active) | – |
| CCN1CC2=C(OC(N)=C(C#N)C2c2cccs2)/C(=C\c2cccs2)C1 (stereo not given) | – | -3.24% (inactive) |
| Cc1cccc2sc(NNC(=O)c3ccc(S(=O)(=O)N4CC(C)CC(C)C4)cc3)nc12 (stereo not given) | 2 µM (active) | – |
| Cc1cc(C)nc(N/N=C2/CCCC/C2=C\c2ccccc2)n1 | 2.82 µM (active) | – |
| C=CCc1cccc(/C=N/NC(=O)CCC(=O)Nc2ccc(C)cc2)c1O | 3.55 µM (active) | – |
| Cn1nnnc1Sc1ncnc2scc(-c3ccc[nH]3)c12 | 28.2 µM (active) | – |
| Cc1cc(NC(c2cccnc2)c2ccc3cccnc3c2O)no1 (stereo not given) | 2.82 µM (active) | – |
| CNc1ccccc1C(=O)OC(C)C(=O)Nc1ccc(Cl)cn1 (stereo not given) | 2 µM (active) | – |
| CC(C)COc1cccc(C(=O)N(CC(=O)Nc2ccccc2C(F)(F)F)Cc2ccco2)c1 | 3.16 µM (active) | – |
| Cc1ccc(/C=C2\SC(=S)N(CCCC(=O)Nc3nccs3)C2=O)cc1 | 7.08 µM (active) | – |
| O=C(NNC(=O)C(c1ccccc1)c1ccccc1)c1ccccn1 | 3.16 µM (active) | – |
| O=C(CNC(=O)c1ccccc1Br)N/N=C/c1ccccc1O | 15.8 µM (active) | – |
| C/C(=N\Nc1cc(N2CCOCC2)nc(C)n1)c1cccc([N+](=O)[O-])c1 | – | -16.7% (inactive) |
| CCCc1cc(=O)[nH]c(-n2[nH]c3c(c2=O)CCCC3)n1 | 15.8 µM (active) | – |
| Cc1ccc(NC(=O)CNc2cccc(Br)c2)cc1S(=O)(=O)N1CCOCC1 | – | -21.3% (inactive) |
| CC(C)(C)c1cc(C(=O)NN)n(Cc2ccc(Cl)cc2Cl)n1 | 15.8 µM (active) | – |
| Cc1ccnc(NC(=O)C2CCN(S(=O)(=O)c3c(C)c(C)cc(C)c3C)CC2)c1 | 2.24 µM (active) | – |
| CC1CCN(Cc2c(C(=O)N/N=C/c3cc(Br)ccc3O)nnn2-c2nonc2N)CC1 | 0.794 µM (active) | – |

| Structure (SMILES) | Potency | activity change, negative = inhibition |
| --- | --- | --- |
| COc1cc(Br)cc(/C=N/NC(=O)Cc2ccc(C(F)(F)F)cc2[N+](=O)[O-])c1O | 10 µM (active) | – |
| Cc1cc(C(=O)CN2C(=O)c3ccccc3S2(=O)=O)c(C)n1CC1CCCO1 (stereo not given) | 0.355 µM (active) | – |
| CC(=O)c1cccc(-c2csc3ncnc(Sc4nnnn4C)c23)c1 | 11.2 µM (active) | – |
| Cc1ccccc1C(=O)N1CCN(c2ccc(NC(=O)c3ccco3)cc2Cl)CC1 | 17.8 µM (active) | – |
| c1ccc(-c2cccc(-c3ccccn3)n2)nc1 | 0.112 µM (active) | – |
| Cc1cc(C)c(C(O)c2ncc(-c3cccc4ccccc34)[nH]2)c(C)c1 (stereo not given) | – | -15.3% (inactive) |
| Cc1cc[n+](C(C)C(=O)c2ccc(-c3ccccc3)cc2)cc1 (stereo not given) | 14.1 µM (active) | – |
| COc1cc(/C=C/CN2CCC(C(=O)NC(c3ccc(F)cc3)c3ccc4ccccc4n3)CC2)ccc1OC(C)=O (stereo not given) | 17.8 µM (active) | – |
| O=C(N/N=C/c1cc([N+](=O)[O-])ccc1O)c1c[nH]c2ccccc12 | 17.8 µM (active) | – |
| CSc1cccc(NC(=O)c2ccc(CN3CCc4ccccc4C3)cc2)c1 | 4.47 µM (active) | – |
| CC(=O)N(C1=C(Cl)C(=O)c2ccccc2C1=O)C1CCCCC1 | 8.91 µM (active) | – |
| O=C(CSc1n[nH]c(-c2ccccn2)n1)Nc1cccc(Cl)c1 | 3.55 µM (active) | – |
| O=C(O)CCn1cc(/C=C/C(=O)c2ccc(Cl)cc2)c(-c2ccc(Br)cc2)n1 | 25.1 µM (active) | – |
| C/C(=N\NC(=O)Cc1ccc(Cl)cc1)c1ccccc1O | 14.1 µM (active) | – |
| Oc1c(C(Nc2ccccn2)c2cccnc2)cc(Cl)c2cccnc12 (stereo not given) | 12.6 µM (active) | – |
| COc1ccc(C)cc1Nc1nc(N)c2cc(OC)c(OC)cc2n1 | 2.82 µM (active) | – |
| CN(C)CCNc1ccc2nnn3c4ccc(O)cc4c(=O)c1c23 | 2 µM (active) | – |
| Cc1ccc(C)c(S(=O)(=O)N2CCN(Cc3ccc(O)c4ncccc34)CC2)c1 | 3.16 µM (active) | – |
| OC(CN1CCCCC1)Cn1c2ccc(Cl)cc2c2cc(Cl)ccc21 (stereo not given) | 3.16 µM (active) | – |
| OCCN1CCN(C2CCC(c3ccc(F)cc3)c3ccc(F)cc32)CC1 (stereo not given) | 25.1 µM (active) | – |
| Cc1ccc(Cl)cc1-c1ccc(C=Nc2ccc(N3CCOCC3)cc2)o1 | 12.6 µM (active) | – |
| Cc1cccn2c(=O)c3cc(C(=O)NCCN4CCOCC4)c(=N)n(Cc4ccc(F)cc4)c3nc12 | 7.08 µM (active) | – |
| Cc1nc2c(OCc3cc(Cl)cc(Cl)c3)cccn2c1N(C)C(=O)CCC1CCCC1 | 22.4 µM (active) | – |
| CC(C)CC(NC(=O)c1ccc(Cl)cc1)C(=O)OCC(=O)c1ccc2c(c1)NC(=O)CO2 (stereo not given) | 28.2 µM (active) | – |
| Cc1ccc(-c2cc(C(=O)N/N=C/c3ccccc3O)n[nH]2)o1 | 7.08 µM (active) | – |
| Cc1cc(/C=N/n2c(COc3ccccc3)nc3ccccc3c2=O)c(O)c([N+](=O)[O-])c1 | 7.94 µM (active) | – |
| Clc1ccc(C[n+]2cc(-c3ccccc3)n3c2CCCCC3)c(Cl)c1 | 15.8 µM (active) | – |
